# Data from PubChem BioAssay AID1508601 (ICCB-Longwood Screening Facility, Harvard Medical School, 2020).
# Where “and” joins values, the source holds several entries; their conditions need not be identical. Equal entries are not always repeated. Hit rate of the full screen: of about 5,700 compounds, about 85 (1%) were called active. Cut-off read from the data, not from the text of the source: active = p53-positive nuclei above about 36% (passing the limit was not always enough); inactive = the rest. Many of the other results were omitted from the sample, so actives are more common in it than they were. Some structures have more than one record in an assay (separate samples or runs), and their calls can disagree.
# Assays:
# [1] = p53 stabilisation in HPV-positive human cells, imaging, p53-positive nuclei imaging, 24 h, 48 h (AID 1508601); settings: 24/48 h
# [2] = biological target: Cellular tumor antigen p53 (Homo sapiens) (UniProt P04637); assay: as above; settings: 24/48 h, stronger effect = higher value
# [3] = measured here: cell number at 24 h, Library stock concentration: 10 mM
# [4] = measured here: cell number at 48 h, Library stock concentration: 10 mM
# [5] = Library stock concentration: 10 mM
# [6] = measured here: p53 positive nuclei at 24 h, Library stock concentration: 10 mM
# [7] = measured here: cell number at 24 h, Library stock concentration: 3.33 mM
# [8] = measured here: cell number at 48 h, Library stock concentration: 3.33 mM
# [9] = Library stock concentration: 3.33 mM
# [10] = measured here: p53 positive nuclei at 24 h, Library stock concentration: 3.33 mM
# [11] = measured here: cell number at 24 h, concentration not given here
# [12] = measured here: cell number at 48 h, concentration not given here
# [13] = measured here: p53 positive nuclei at 24 h, concentration not given here
# [14] = measured here: cell number at 24 h, Library stock concentration: 46 uM
# [15] = measured here: cell number at 24 h, Library stock concentration: 278 uM
# [16] = measured here: cell number at 24 h, Library stock concentration: 1.67 mM
# [17] = measured here: cell number at 48 h, Library stock concentration: 46 uM
# [18] = measured here: cell number at 48 h, Library stock concentration: 278 uM
# [19] = measured here: cell number at 48 h, Library stock concentration: 1.67 mM
# [20] = Library stock concentration: 46 uM
# [21] = Library stock concentration: 278 uM
# [22] = Library stock concentration: 1.67 mM
# [23] = measured here: p53 positive nuclei at 24 h, Library stock concentration: 46 uM
# [24] = measured here: p53 positive nuclei at 24 h, Library stock concentration: 278 uM
# [25] = measured here: p53 positive nuclei at 24 h, Library stock concentration: 1.67 mM
# Sequence of Cellular tumor antigen p53 (Homo sapiens) (P04637 whole entry, looked up): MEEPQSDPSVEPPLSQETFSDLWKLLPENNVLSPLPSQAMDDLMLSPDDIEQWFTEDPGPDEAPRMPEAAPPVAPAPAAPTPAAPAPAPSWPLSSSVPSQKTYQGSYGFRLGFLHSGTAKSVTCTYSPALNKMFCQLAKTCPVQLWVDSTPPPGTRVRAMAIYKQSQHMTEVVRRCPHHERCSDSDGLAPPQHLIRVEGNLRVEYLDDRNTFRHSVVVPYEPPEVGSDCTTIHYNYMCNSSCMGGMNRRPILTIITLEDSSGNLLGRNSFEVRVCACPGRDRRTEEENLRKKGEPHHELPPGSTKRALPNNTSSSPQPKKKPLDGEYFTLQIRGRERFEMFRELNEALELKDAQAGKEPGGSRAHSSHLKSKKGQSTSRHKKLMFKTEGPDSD
smiles,measurement,setting,value
CCN1CCN(Cc2ccc(NC(=O)c3ccc(C)c(Oc4ccnc5[nH]ccc45)c3)cc2C(F)(F)F)CC1,"nuclei count, normalised","[1]; measured here: cell number at 24 h, Library stock concentration: 80 uM",106%
same,"nuclei count, normalised","[1]; measured here: cell number at 24 h, Library stock concentration: 400 uM",105%
same,"nuclei count, normalised","[1]; measured here: cell number at 24 h, Library stock concentration: 2 mM",97.9%
same,"nuclei count, normalised",[1]; [3],101%
same,"nuclei count, normalised","[1]; measured here: cell number at 48 h, Library stock concentration: 80 uM",116%
same,"nuclei count, normalised","[1]; measured here: cell number at 48 h, Library stock concentration: 400 uM",108%
same,"nuclei count, normalised","[1]; measured here: cell number at 48 h, Library stock concentration: 2 mM",111%
same,"nuclei count, normalised",[1]; [4],112%
same,"p53-positive nuclei, normalised",[2]; Library stock concentration: 80 uM,-0.0678% (inactive)
same,"p53-positive nuclei, normalised",[2]; Library stock concentration: 400 uM,0.0485% (inactive)
same,"p53-positive nuclei, normalised",[2]; Library stock concentration: 2 mM,-0.223% (inactive)
same,"p53-positive nuclei, normalised",[2]; [5],-0.127% (inactive)
same,"p53-positive nuclei, normalised","[2]; measured here: p53 positive nuclei at 24 h, Library stock concentration: 80 uM",-0.156%
same,"p53-positive nuclei, normalised","[2]; measured here: p53 positive nuclei at 24 h, Library stock concentration: 400 uM",-0.0165%
same,"p53-positive nuclei, normalised","[2]; measured here: p53 positive nuclei at 24 h, Library stock concentration: 2 mM",-0.102%
same,"p53-positive nuclei, normalised",[2]; [6],-0.00926%
COc1cccc2c1C(=O)c1c(O)c3c(c(O)c1C2=O)C[C@@](O)(C(=O)CO)CC3O[C@H]1CC(N)C(O)C(C)O1 (stereo not given in full),"nuclei count, normalised",[1]; [7],45.5% and 23.6%
same,"nuclei count, normalised",[1]; [8],36.1% and 17%
same,"p53-positive nuclei, normalised",[2]; [9],21.6% (inactive) and 89.4% (active)
same,"p53-positive nuclei, normalised",[2]; [10],2.1% and 92.1%
COc1cccc2c1C(=O)c1c(O)c3c(c(O)c1C2=O)C[C@@](O)(C(=O)CO)C[C@@H]3OC1CC(N)C(OC2CCCCO2)C(C)O1 (stereo not given in full),"nuclei count, normalised",[1]; [7],43.4%
same,"nuclei count, normalised",[1]; [8],38.3%
same,"p53-positive nuclei, normalised",[2]; [9],16.4% (inactive)
same,"p53-positive nuclei, normalised",[2]; [10],10.3%
C=C1C[C@H](O)[C@H](C/C=C\CCCC(=O)O)[C@H]1/C=C/C(=O)CCCCC,"nuclei count, normalised",[1]; [11],111%
same,"nuclei count, normalised",[1]; [12],105%
same,"p53-positive nuclei, normalised",[2]; concentration not given here,0.125% (inactive)
same,"p53-positive nuclei, normalised",[2]; [13],-0.0213%
Nc1ccn(C2OC(CO)C(O)C2F)c(=O)n1 (stereo not given),"nuclei count, normalised","[1]; measured here: cell number at 24 h, Library stock concentration: 500 nM",115%
same,"nuclei count, normalised","[1]; measured here: cell number at 24 h, Library stock concentration: 1.5 uM",111%
same,"nuclei count, normalised","[1]; measured here: cell number at 24 h, Library stock concentration: 4.6 uM",77%
same,"nuclei count, normalised","[1]; measured here: cell number at 24 h, Library stock concentration: 13.7 uM",64.6%
same,"nuclei count, normalised","[1]; measured here: cell number at 24 h, Library stock concentration: 41 uM",64.5%
same,"nuclei count, normalised","[1]; measured here: cell number at 24 h, Library stock concentration: 123 uM",60.1%
same,"nuclei count, normalised","[1]; measured here: cell number at 24 h, Library stock concentration: 370 uM",55.2%
same,"nuclei count, normalised","[1]; measured here: cell number at 24 h, Library stock concentration: 1.111 mM",59.3%
same,"nuclei count, normalised","[1]; measured here: cell number at 24 h, Library stock concentration: 3.333 mM",55.3%
same,"nuclei count, normalised",[1]; [3],51.2%
same,"nuclei count, normalised","[1]; measured here: cell number at 48 h, Library stock concentration: 500 nM",115%
same,"nuclei count, normalised","[1]; measured here: cell number at 48 h, Library stock concentration: 1.5 uM",107%
same,"nuclei count, normalised","[1]; measured here: cell number at 48 h, Library stock concentration: 4.6 uM",62%
same,"nuclei count, normalised","[1]; measured here: cell number at 48 h, Library stock concentration: 13.7 uM",51.1%
same,"nuclei count, normalised","[1]; measured here: cell number at 48 h, Library stock concentration: 41 uM",50.8%
same,"nuclei count, normalised","[1]; measured here: cell number at 48 h, Library stock concentration: 123 uM",48.7%
same,"nuclei count, normalised","[1]; measured here: cell number at 48 h, Library stock concentration: 370 uM",44.4%
same,"nuclei count, normalised","[1]; measured here: cell number at 48 h, Library stock concentration: 1.111 mM",46.2%
same,"nuclei count, normalised","[1]; measured here: cell number at 48 h, Library stock concentration: 3.333 mM",45.1%
same,"nuclei count, normalised",[1]; [4],41.5%
same,"p53-positive nuclei, normalised",[2]; Library stock concentration: 500 nM,-0.105% (inactive)
same,"p53-positive nuclei, normalised",[2]; Library stock concentration: 1.5 uM,-0.0067% (inactive)
same,"p53-positive nuclei, normalised",[2]; Library stock concentration: 4.6 uM,0.019% (inactive)
same,"p53-positive nuclei, normalised",[2]; Library stock concentration: 13.7 uM,0.162% (inactive)
same,"p53-positive nuclei, normalised",[2]; Library stock concentration: 41 uM,0.839% (inactive)
same,"p53-positive nuclei, normalised",[2]; Library stock concentration: 123 uM,0.265% (inactive)
same,"p53-positive nuclei, normalised",[2]; Library stock concentration: 370 uM,0.43% (inactive)
same,"p53-positive nuclei, normalised",[2]; Library stock concentration: 1.111 mM,0.292% (inactive)
same,"p53-positive nuclei, normalised",[2]; Library stock concentration: 3.333 mM,0.443% (inactive)
same,"p53-positive nuclei, normalised",[2]; [5],0.266% (inactive)
same,"p53-positive nuclei, normalised","[2]; measured here: p53 positive nuclei at 24 h, Library stock concentration: 500 nM",-0.0685%
same,"p53-positive nuclei, normalised","[2]; measured here: p53 positive nuclei at 24 h, Library stock concentration: 1.5 uM",0.0513%
same,"p53-positive nuclei, normalised","[2]; measured here: p53 positive nuclei at 24 h, Library stock concentration: 4.6 uM",0.0647%
same,"p53-positive nuclei, normalised","[2]; measured here: p53 positive nuclei at 24 h, Library stock concentration: 13.7 uM",-0.0822%
same,"p53-positive nuclei, normalised","[2]; measured here: p53 positive nuclei at 24 h, Library stock concentration: 41 uM",0.108%
same,"p53-positive nuclei, normalised","[2]; measured here: p53 positive nuclei at 24 h, Library stock concentration: 123 uM",0.0172%
same,"p53-positive nuclei, normalised","[2]; measured here: p53 positive nuclei at 24 h, Library stock concentration: 370 uM",-0.0726%
same,"p53-positive nuclei, normalised","[2]; measured here: p53 positive nuclei at 24 h, Library stock concentration: 1.111 mM",-0.0774%
same,"p53-positive nuclei, normalised","[2]; measured here: p53 positive nuclei at 24 h, Library stock concentration: 3.333 mM",0.296%
same,"p53-positive nuclei, normalised",[2]; [6],-0.0521%
CC(C)(C)Nc1nc2cc(Cl)c(Cl)cc2nc1S(C)(=O)=O,"nuclei count, normalised",[1]; [14],108%
same,"nuclei count, normalised",[1]; [15],105%
same,"nuclei count, normalised",[1]; [16],93.6%
same,"nuclei count, normalised",[1]; [3],44.4%
same,"nuclei count, normalised",[1]; [17],118%
same,"nuclei count, normalised",[1]; [18],109%
same,"nuclei count, normalised",[1]; [19],106%
same,"nuclei count, normalised",[1]; [4],50%
same,"p53-positive nuclei, normalised",[2]; [20],-0.222% (inactive)
same,"p53-positive nuclei, normalised",[2]; [21],-0.1% (inactive)
same,"p53-positive nuclei, normalised",[2]; [22],-0.239% (inactive)
same,"p53-positive nuclei, normalised",[2]; [5],1.33% (inactive)
same,"p53-positive nuclei, normalised",[2]; [23],-0.151%
same,"p53-positive nuclei, normalised",[2]; [24],-0.151%
same,"p53-positive nuclei, normalised",[2]; [25],0.616%
same,"p53-positive nuclei, normalised",[2]; [6],1.86%
CC(C)CC1(CO)CCCN(C(=O)c2cccc(C#CC(C)(C)O)c2)C1 (stereo not given),"nuclei count, normalised",[1]; [11],99%
same,"nuclei count, normalised",[1]; [12],100%
same,"p53-positive nuclei, normalised",[2]; concentration not given here,0.108% (inactive)
same,"p53-positive nuclei, normalised",[2]; [13],0.27%
O=C(O)C1=CC(O)C(O)C(O)C1 (stereo not given),"nuclei count, normalised",[1]; [7],109%
same,"nuclei count, normalised",[1]; [8],109%
same,"p53-positive nuclei, normalised",[2]; [9],-0.187% (inactive)
same,"p53-positive nuclei, normalised",[2]; [10],-0.275%
COc1cc2ncc(-c3ccccc3)nc2cc1OC,"nuclei count, normalised",[1]; [7],78.5%
same,"nuclei count, normalised",[1]; [8],45.1%
same,"p53-positive nuclei, normalised",[2]; [9],55.2% (active)
same,"p53-positive nuclei, normalised",[2]; [10],3.05%
O=C(O)c1cc(-c2ccccc2)nc2ccccc12,"nuclei count, normalised",[1]; [7],111%
same,"nuclei count, normalised",[1]; [8],106%
same,"p53-positive nuclei, normalised",[2]; [9],-0.105% (inactive)
same,"p53-positive nuclei, normalised",[2]; [10],-0.282%
COC(=O)C(NC(=O)c1cc(-c2ccccc2)nc2ccccc12)c1ccccc1 (stereo not given),"nuclei count, normalised",[1]; [14],105%
same,"nuclei count, normalised",[1]; [15],105%
same,"nuclei count, normalised",[1]; [16],93.3%
same,"nuclei count, normalised",[1]; [3],96.9%
same,"nuclei count, normalised",[1]; [17],111%
same,"nuclei count, normalised",[1]; [18],107%
same,"nuclei count, normalised",[1]; [19],100%
same,"nuclei count, normalised",[1]; [4],103%
same,"p53-positive nuclei, normalised",[2]; [20],-0.241% (inactive)
same,"p53-positive nuclei, normalised",[2]; [21],-0.232% (inactive)
same,"p53-positive nuclei, normalised",[2]; [22],-0.104% (inactive)
same,"p53-positive nuclei, normalised",[2]; [5],0.115% (inactive)
same,"p53-positive nuclei, normalised",[2]; [23],-0.21%
same,"p53-positive nuclei, normalised",[2]; [24],-0.0834%
same,"p53-positive nuclei, normalised",[2]; [25],0.359%
same,"p53-positive nuclei, normalised",[2]; [6],0.069%
CCC(C(C)O)n1ncn(-c2ccc(N3CCN(c4ccc(OCC5CO[C@@](Cn6cncn6)(c6ccc(F)cc6F)C5)cc4)CC3)cc2)c1=O (stereo not given in full),"nuclei count, normalised",[1]; [7],91.3%
same,"nuclei count, normalised",[1]; [8],91.4%
same,"p53-positive nuclei, normalised",[2]; [9],-0.489% (inactive)
same,"p53-positive nuclei, normalised",[2]; [10],-0.171%
